According to PubChem BioAssay (NCI):
About 79,000 compounds went through this panel and 15% of them were active in at least one assay; those are over-represented in the sample as a whole. Rule as the data show it: active = growth inhibition above about 70%; inactive = the rest.

Assays:
[1] = NCI Yeast Anticancer Drug Screen. Data for the rad50 strain (AID 155);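 also: 0% = growth of vehicle-only cultures of the same strain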; settings: S. cerevisiae rad50 strain growth inhibition; at 50.0 µM; stronger effect = higher value
Procedure, shortened: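 A DNA repair-deficient yeast mutant serves as the test organism; compound-induced growth inhibition is calculated against vehicle-treated cells.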

[2] = NCI Yeast Anticancer Drug Screen. Data for the mec2-1 strain (AID 157); settings: S. cerevisiae mec2-1 strain, at 50.0 µM, stronger effect = higher value
Procedure, shortened: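 Each compound was tested on mec2-1 yeast, a strain altered in DNA damage repair or cell cycle control. Growth inhibition is reported relative to vehicle.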

[3] = NCI Yeast Anticancer Drug Screen. Data for the sgs1 mgt1 strain (AID 161);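 also: 0% = growth of cultures given vehicle only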; settings: S. cerevisiae sgs1 mgt1 strain, at 50.0 µM, stronger effect = higher value
Procedure, shortened: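 Inhibition of yeast growth, normalised to vehicle-treated controls, is reported for a strain bearing genetic alterations in DNA damage repair.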

[4] = NCI Yeast Anticancer Drug Screen. Data for the cln2 rad14 strain (AID 165);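 also: 0% = growth equal to vehicle treated cultures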; settings: S. cerevisiae cln2 rad14 strain, at 50.0 µM, stronger effect = higher value
Procedure, shortened: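 Test compounds were added to cln2 rad14 yeast cultures; inhibition of growth was then determined by comparison with vehicle treatment.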

[5] = NCI Yeast Anticancer Drug Screen. Data for the bub3 strain (AID 167); settings: S. cerevisiae bub3 mutant strain, at 50.0 µM, stronger effect = higher value
Procedure, shortened: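 Inhibition values come from growth of compound-treated mutant yeast normalised to vehicle-treated controls.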

[6] = NCI Yeast Anticancer Drug Screen. Data for the mlh1 rad18 strain (AID 175); settings: S. cerevisiae mlh1 rad18 strain growth inhibition; at 50.0 µM; stronger effect = higher value
Procedure, shortened: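 Inhibition values reflect reduced growth of mutant yeast versus vehicle-treated controls following compound exposure; the mutations affect DNA damage repair.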

Measured: growth inhibition

Cc1ccc(NC(=O)c2ccccc2)cc1
inactive: [1] 3.75% | [2] 4.7% | [3] -2.55% | [4] -16% | [5] 2.05% | [6] -0.3%

COc1cc(Cl)c(CC(=O)c2c[nH]c3ccccc23)cc1OC
inactive: [1] 10.6% | [2] -27.1% | [3] -17.8% | [4] -31.7% | [5] -29.2% | [6] 20.6%

BrCCC1CCCCCC1
inactive: [1] 8.75% | [2] -5.4% | [3] 5.85% | [4] 6.05% | [5] -4.25% | [6] 1.3%

O=C(/C=C/c1ccc(OCCSCCCCCCCCCCSCCOc2ccc(/C=C/C(=O)c3ccc(Cl)cc3)cc2)cc1)c1ccc(Cl)cc1
inactive: [1] -26.9% | [2] -25.1% | [3] -21.9% | [4] 13.7% | [5] -8.95% | [6] -29.9%

O=[N+]([O-])c1nccn1CC(O)CN1CCCCC1 (stereo unspecified)
inactive: [1] 5.95% | [2] -1.15% | [3] 16.8% | [4] -4.85% | [5] -7.85% | [6] 18.9%

O=S(Cc1cc2c(cc1Br)OCO2)c1ccccc1 (stereo unspecified)
inactive: [1] -27% | [2] -33.5% | [3] -20% | [4] -22.4% | [5] -37.7% | [6] -29.1%

Cc1nn(C23CC4CC(CC(C4)C2)C3)c(C(Cl)Cl)c1Cl
inactive: [1] -4.4% | [2] -7.95% | [3] 2.7% | [4] -8.75% | [5] 2.05% | [6] 4.7%

O=c1c(O)c(O)c1=O
inactive: [1] 1.3% | [2] -7% | [3] 0.8% | [4] 0.7% | [5] 9.3% | [6] -15.5%

C=CCCCCCCCCCCCCCCC
inactive: [1] -36% | [2] -26.9% | [3] -26.2% | [4] 5.3% | [5] -31.9% | [6] -35%

COC(=O)/C(=N/NC(N)=O)C(C(=O)OC)C(=O)C(=O)Nc1ccc(Cl)cc1 (stereo unspecified)
inactive: [1] 1.4% | [2] -21.8% | [3] -16.9% | [4] 13.8% | [5] -14.4% | [6] -34.5%

CS(=O)(=O)CC(O)(c1ccccc1)c1ccccc1
inactive: [1] -21.4% | [2] -2.4% | [3] 9.5% | [4] -13.3% | [5] 1.55% | [6] 28.1%

Fc1ccccc1-c1ccccc1
inactive: [1] -26.4% | [2] -1.5% | [3] -13.5% | [4] -37.5% | [5] -10.8% | [6] -11.2%

Cc1ccc(S(=O)(=O)OCC2CC=CCC2COS(=O)(=O)c2ccc(C)cc2)cc1 (stereo unspecified)
inactive: [1] 5.4% | [2] -8.2% | [3] -9.75% | [4] -15.2% | [5] 6% | [6] 28.8%

CCOC(=O)NC(OCCN(C)C)(C(F)(F)F)C(F)(F)F
inactive: [1] -32.4% | [2] 25.9% | [3] -53.5% | [4] 3.3% | [5] -4.15% | [6] 31.1%

CCOC(=O)c1c(O)[nH]c(=O)c(CC)c1C
inactive: [1] -13.2% | [2] -29.3% | [3] -45.8% | [4] -16.4% | [5] -30.8% | [6] -4.1%

CCOC(=O)C(CO)C1CCCC1 (stereo unspecified)
inactive: [1] 10.3% | [2] -2.65% | [3] 7.9% | [4] -5.4% | [5] 5.05% | [6] 2.75%

CC(C)CCC(C)C1CCC2C3CC/C(=N/Nc4ccc([N+](=O)[O-])cc4[N+](=O)[O-])C(C)(CCC(=O)O)C3CCC12C (stereo unspecified)
inactive: [1] -45.8% | [2] -12.2% | [3] -24.9% | [4] -24.2% | [5] -0.1% | [6] -3.4%

COc1ccccc1N=NC1=C2Nc3ccccc3N=C1N(c1ccccc1OC)C(=S)N2c1ccccc1C
inactive: [1] -10.3% | [2] -11.3% | [3] -16.4% | [4] -11.5% | [5] -2.95% | [6] -30.4%

CC1=C(C(=O)NNC(=O)CC#N)CC(C(=O)NNC(=O)CC#N)=C(C)N1
inactive: [1] -27.7% | [2] -43.8% | [3] -20.8% | [4] -24.6% | [5] -27.4% | [6] -0.05%

Cc1csc(=NCc2cccnc2)n1C
inactive: [1] 14.7% | [2] -9.75% | [3] 23.6% | [4] 23.4% | [5] 19.8% | [6] 15.8%

COC(=O)N1C2c3ccccc3C(c3ccccc32)N1C(=O)OC
inactive: [1] 6% | [2] 21.5% | [3] 11.3% | [4] -54.8% | [5] 32.8% | [6] 33.8%
